An excerpt weighted towards active compounds, which were near 2.4% of everything screened.
WRN inhibitor = blocks human WRN helicase; WRN helicase unwinding, fluorescent forked duplex, kinetic; Q14191; 0.46% of 360,000 active; Potency, µM (highest dose often 114 µM), inactives show top-dose activity change, negative = inhibition, hits mostly inhibitors; also: % is scaled to controls: 0 for no effect and ±100 for the full control effect; nearly all actives have a fitted effect of over 55% in size
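Fluorescence dequenching readout, ex 525 nm/em 598 nm, kinetic mode: forked duplex DNA (100 nM final) with adjacent fluorophore and quencher unwound by WRN (20 nM final) with 2 mM ATP. Compound preincubation 15 min, room temperature.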
Pol eta inh = blocks human DNA polymerase eta activity. Q9Y253. recombinant Pol eta, fluorescent DNA replication assay. Potency, µM (highest dose often 114 µM), without a hit: at the top dose activity change, negative = inhibition, usual class: inhibitors. 1.2% of 390,000 active. AID 588591; also: % is scaled to controls: 0 for no effect and ±100 for the full control effect
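Pol eta at 10 nM preincubated with compounds 15 min at room temperature; reaction started with fluorescent substrate (50 nM final) and read kinetically at 0 and 10 min.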
Pol iota inh = blocks human DNA polymerase iota activity; Potency, µM (titrated, usually from 115 µM), for inactives: top-dose activity, negative = inhibition, actives largely listed as inhibitors; 1% of 390,000 active; Pol iota fluorescent replication assay, 10 min; AID 588590; Q9UNA4
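Pol iota at 10 nM preincubated 15 min with compounds at room temperature; reaction started with fluorescent substrate, 50 nM final. Fluorescence read kinetically at 0 and 10 min; buffer-only wells as negative control.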
FEN1 inhibitor = human FEN1 inhibition | P39748 | Recombinant FEN1 flap cleavage, fluorescence, 15 min | Potency, µM (series often up to 114 µM), for inactives: at the highest dose activity change, negative = inhibition, actives largely listed as inhibitors | 0.35% of 390,000 active; also: % is scaled to controls: 0 for no effect and ±100 for the full control effect; nearly all actives have a fitted effect of over 65% in size
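Recombinant FEN1 (10 nM) was preincubated with pin-transferred compounds for 15 min at room temperature, then flap DNA substrate (50 nM final) was added. Plates were read at 0 and 15 min, and normalized concentration–response data were fitted to a four-parameter Hill equation.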
Pol kappa inh = blocks human DNA polymerase kappa activity. Q9UBT6. purified Pol kappa, fluorescent DNA synthesis assay, 10 min. Potency, µM (doses to about 107 µM), for inactives: top-dose activity, negative = inhibition, usual class: inhibitors. 0.53% of 400,000 active. AID 588579; also: % is scaled to controls: 0 for no effect and ±100 for the full control effect
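Pol kappa 10 nM + cpd, 15 min RT; start w/ substrate 50 nM final; fluorescence kinetic read, 0 and 10 min. Neg ctrl: buffer, no enzyme.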
POLB inh = DNA polymerase beta (human) inhibition; 1.3% of 340,000 active; Pol beta primer extension/strand displacement, fluorescence kinetic; Potency, µM (series often up to 114 µM), for the others: at the top dose activity change, negative = inhibition, hits mostly inhibitors; P06746; AID 485314; also: % is scaled to controls: 0 for no effect and ±100 for the full control effect
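Pol beta (10 nM) was preincubated with compound for 15 min at room temperature. The reaction was then started with 50 nM substrate and read immediately and after a further 10 min at room temperature.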
* hit, by the source's call; ? = inconclusive; . = no result shown; ! = not confirmed by another sample; [ ] = dose if it differs, or a comment. Calls follow the shape of the dose curve; as a rule, active = well fitted curve in the direction sought with a large enough effect; inconclusive = small, poorly fitted or top-dose-only effect, or another doubt; inactive = no such curve, though single readings can be large; an effect the other way counts as inactive or inconclusive. Potency is read from the fitted curve at half-maximal effect.

SMILES	WRN inhibitor	Pol eta inh	Pol iota inh	FEN1 inhibitor	Pol kappa inh	POLB inh
COc1ccccc1CNC(=O)/C=C/c1ccc(Br)o1	-15%	-10%	?	5%	-20%	8.9µM*
Cc1noc(C)c1-c1nccc(N2CCN(C)CC2)n1	.	.	.	.	-1%[60.1 µM]	.
COc1ccc(OC)c(-n2c(C)nc3cc(C(=O)O)ccc32)c1	-5%[57.1 µM]	79µM*	-5%	-14%	-5%	17%
CCNS(=O)(=O)c1ccc2nc(NC(=O)c3cccnc3)sc2c1	-5%	-10%	9%	-16%	-11%	0%
Cc1coc2c1C(=O)C(=O)c1c-2ccc2c(C)cccc12	-36%	28µM*	?	?	79µM*	20µM*
CC(=O)Nc1ccc(OCC(O)CN2CCN(c3ccc(C)c(Cl)c3)CC2)cc1 (configuration not stated)	-1%	-10%	89µM*	0%	-5%	6%
COCCOC(=O)C1=C(C)NC(=O)NC1c1ccco1 (configuration not stated)	9%	79µM*	40µM*	-16%	-31%	?
CN1CCN(c2ncc3ncc(=O)n(CCC#N)c3n2)CC1	.	.	.	.	2%[60.1 µM]	.
Cc1cnc2ccc(I)cc2c1/C=C/c1ccc(N(C)C)cc1	.	.	-22%	-30%	-39%	.
O=C(O)c1ccccc1-n1cccc1C(=O)O	-1%[11.6 µM]	40µM*	?	3%	-25%	25µM*
NS(=O)(=O)c1cccc2c1c([N+](=O)[O-])cc1[nH]c(=O)c(=O)[nH]c12	.	.	.	.	21µM*	.
COc1cccc(C(=O)Nc2cccc(C(=O)OCc3cc(=O)n4nc(C5CC5)sc4n3)c2)c1	.	-17%	-1%	-2%	-9%[60.1 µM]	6%
COc1cccc(OCc2nnc(SCC(=O)NCc3ccco3)n2CCc2ccccc2)c1	-19%[57.1 µM]	14µM*	?	-3%	?	22µM*
COc1ccccc1-c1noc(-c2ccc(N3CCOCC3)c([N+](=O)[O-])c2)n1	.	-11%	?	-9%	-9%	-29%
Nc1ccc(C(=O)Nc2ccc3nc(-c4cccnc4)[nH]c3c2)cc1	-24%	-15%	-15%	-24%	?	40µM*
CCOC(=O)C1=C(C)N=c2s/c(=C\c3ccc(OCC(=O)O)cc3)c(=O)n2C1c1ccccc1OC (configuration not stated)	-3%	40µM*	17%	79µM*	-6%	13%
O=[N+]([O-])c1ccc2nc(-c3ccccc3)n(OCc3ccc(Cl)cc3)c2c1	-15%[57.1 µM]	16µM*	-5%	1%	?	28µM*
COc1cc(N)c(C(=O)c2nccc3cc(OC)c(OC)cc23)cc1OC	-31%	11%	234%	8%	3%	44%
O=C(O)c1[nH]c2ccccc2c1C(c1ccccc1)c1c(C(=O)O)[nH]c2ccccc12	-16%	-16%	-24%	-4%	-36%	?
O=C(Nc1ccc(F)c(F)c1)C1CCCN1S(=O)(=O)c1cccc2nsnc12 (configuration not stated)	.	-17%	26%	0%	-5%	15%
Cc1cc(C=C2C(=O)c3ccccc3C2=O)c(C)n1-c1ccccc1	-13%	-24%	-7%[58.9 µM]	0%	-4%	21%
CCCCCC1C(=O)CCC1CC(=O)O (configuration not stated)	.	.	.	.	-3%[60.1 µM]	.
Cc1ccc(NC(=O)c2ccc(Nc3c([N+](=O)[O-])cc([N+](=O)[O-])cc3[N+](=O)[O-])cc2)cc1	?	?	20µM*	-21%	-32%	?
CCOC(=O)C1CCN(C(=O)Nc2ccc3nc(-c4ccco4)c(-c4ccco4)nc3c2)CC1	35µM*	2.8µM*	2.8µM*	?	16µM*	1.6µM*
Cc1ccnc(N2C(=O)c3ccccc3C2Nc2cccc(C)c2C)c1 (configuration not stated)	2%	-17%	1%	-16%	3%	-13%
SMILES	WRN inhibitor	Pol eta inh	Pol iota inh	FEN1 inhibitor	Pol kappa inh	POLB inh
Cn1c(=O)c2c(nc(SCC(=O)NCc3ccc4c(c3)OCO4)n2Cc2ccc(Cl)cc2)n(C)c1=O	-11%	89µM*	?	-11%	-44%	-17%
COc1cccc(NC(=O)Cn2nnc(C(=O)Nc3ccccc3)c2N)c1	-4%	-5%	0%	3%	-13%	8%
O=C(Cn1ncc(Cl)c(Cl)c1=O)N1CCN(Cc2ccccc2)CC1	-10%	?	35µM*	20%	0%	28µM*
O=C(Oc1ccccc1)N1CCC[C@@]2(CCN(c3ccccc3)C2)C1	.	.	.	.	3%[60.1 µM]	.
CCOc1ccccc1C(=O)N/N=C/c1ccoc1	6%[11.6 µM]	-20%	79µM*	-12%	-28%	20µM*
C(=Nc1ccc2ccccc2n1)c1ccccn1	.	.	-2%	6%	2%	.
Cc1csc(NC(=O)CSc2nncn2C)n1	-8%	-7%	-12%	28%	2%	-19%
CCn1ccc2cc(S(=O)(=O)N3CCCN(C(=O)Nc4ccc(C)c(F)c4)CC3)ccc21	.	-11%	-3%	1%	-5%[60.1 µM]	-12%
CCOC(=O)CCCN1CC(O)=C(c2nc(-c3ccc(Cl)cc3)cs2)C1=N	-3%	-9%	106%	-11%	-19%	-28%
C/C(CC(=O)N1CCCC1)=N\NC(=O)c1cc2ccccc2cc1O	-4%	-8%	79µM*	-10%	?	-74%
Cc1ccc(S(=O)(=O)c2cnc(-c3ccccc3)[nH]c2=O)cc1	.	.	36%	16%	-2%	.
CS(=O)(=O)Nc1ccc(-c2ccc(/C=C3\SC(N)=NC3=O)o2)cc1	?	?	?	-26%	-8%	40µM*
O=C(COC(=O)c1ccc(Br)o1)Nc1cccc(S(=O)(=O)N2CCOCC2)c1	5%	-22%	5%	-21%	0%	.
Cc1cc(-c2csc(NC(=O)c3ccc(=O)n(C)n3)n2)c(C)n1CC1CCCO1 (configuration not stated)	-29%	?	11µM*	3%	?	-27%
O=C(N/N=C/C=C/c1ccccc1)c1ccccn1	-10%	-9%	12%	13%	-6%	2%
